This is an account of results in PubChem BioAssay (NCATS).

Records with an inconclusive call do not appear. Activity calls are given as the source filed them. Unless noted, calls follow the shape of the full dose curve.

For assay [1], the target named is Lysosomal acid glucosylceramidase (Homo sapiens) (UniProt P04062). As to the kind of experiment: Glucocerebrosidase-p2 (AID 348; in the data active = potency below about 10 µM; also: potency is read from the fitted curve at half-maximal effect). Conditions: purified GBA, blue fluorogenic substrate, 40 min. The method, boiled down:
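Normal human glucocerebrosidase (0.2 nM) with blue fluorogenic substrate (80 uM final) in citrate/phosphate pH 5.9 with 10mM sodium taurocholate, 0.01% tween-20; 40 min RT, NaOH/glycine stop; fluorescence Ex 365/Em 440; AC50 from a titration from 0.6 nM upwards.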

The nature of assay [2]: AP1 Signaling Pathway (AID 357; active = well fitted curve in either direction with a large enough effect, not every such curve was filed as active; also: % is scaled to controls: 0 for no effect and ±100 for the full control effect). To be noted: ME-180 AP-1-bla reporter, EGF-induced, beta-lactamase ratio, 5 h; at 7.69 µM (top of the series) unless noted. The method, boiled down: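 AP-1-bla ME-180 cells with beta-lactamase reporter under AP-1 response element, stimulated with EC50 EGF; compounds titrated, 5 hours at 37 degrees Celsius. CCF4 read at 460/530 nm ratio; positive and negative modulators judged by AC50.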

Assay [3] concerns the target Cytochrome P450 1A2 (Homo sapiens) (UniProt P05177). Nature of the assay: p450-cyp1a2 (AID 410). Also: potency is read from the fitted curve at half-maximal effect.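 As to activity change, negative = inhibition: -100% = full effect of reference inhibitor.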 To be noted: recombinant CYP1A2, luciferin-ME demethylation, luminescence; series mostly up to 57 µM. The method, boiled down:
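Luminescent demethylation readout: Luciferin-ME (100uM, equal to Km) turned over by 20nM CYP1A2 for 60 min at room temperature after NADPH regeneration addition, following 10 min compound preincubation. Normalization used 57 uM furafylline as full inhibition.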

Assay [4] can be described thus: Stat Signaling Pathway (AID 446; active = well fitted curve in either direction with a large enough effect, not every such curve was filed as active;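 also: ME-180 cervical cancer cells given 40 pM IL-6 alongside compound; SIE-controlled beta-lactamase reporter measured as 460/530 nm FRET emission ratio; % is scaled to controls: 0 for no effect and ±100 for the full control effect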). To be noted: ME-180 SIE beta-lactamase reporter, IL-6 stimulated, 5 h; at 7.69 µM (top of the series) unless noted. The method, boiled down:
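Compound effects on IL-6-induced STAT reporter activity were measured in ME-180 cells. After overnight culture, cells were co-treated with 40 pM IL-6 for 5 hrs before beta-lactamase substrate loading at room temperature.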

The target of assay [5] is Glucocorticoid receptor (Homo sapiens) (UniProt P04150). Nature of the assay: GR-EFC Redistribution (AID 451). Also: potency is read from the fitted curve at half-maximal effect. To be noted: CHO-K1 GR-EFC translocation, beta-gal luminescence, 2 h. In outline: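 CHO-K1 cells expressing nuclear EA and GR-ED fragments of b-gal; compounds titrated up to 46 uM final, 2 h at 37 C. GR nuclear translocation read as complemented b-gal luminescence after 1 h RT detection.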

Assay [6] has as its target Cytochrome P450 3A4 (Homo sapiens) (UniProt P08684). Nature of the assay: qHTS Assay for Inhibitors and Substrates of Cytochrome P450 3A4 (AID 884; active = well fitted curve in the direction sought with a large enough effect; an effect the other way counts as inactive or inconclusive; also: % is scaled to controls: 0 for no effect and ±100 for the full control effect; nearly all actives have a fitted effect of over 50% in size). Conditions: recombinant CYP3A4, Luciferin-PPXE luminescence; series mostly up to 57.1 µM. In outline:
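Luminescent readout of luciferin produced by CYP3A4 (20 nM) dealkylation of Luciferin-PPXE, 25 uM (its KM). NADPH-driven reaction ran 60 min at RT after 10 min compound preincubation; data scaled to 57 uM ketoconazole as 100% inhibition.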

For assay [7] the target is unchanged. Nature of the assay: qHTS Assay for Activators of Cytochrome P450 3A4 (AID 885; active = well fitted curve in the direction sought with a large enough effect; an effect the other way counts as inactive or inconclusive; also: nearly all actives have a fitted effect of over 65% in size; also: potency is read from the fitted curve at half-maximal effect). To be noted: recombinant CYP3A4, Luciferin-PPXE luminescence, 60 min; series mostly up to 57.1 µM. In outline:
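CYP3A4 activity: Luciferin-PPXE O-dealkylation, 25uM substrate, 200mM KPO4, RT throughout. Read-out is luciferase luminescence; higher values reflect activation.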
(In general: qHTS replaces the single test concentration by a dilution series.)

Assay [8] has as its target Cytochrome P450 2C19 (Homo sapiens) (UniProt P33261). Nature of the assay: qHTS Assay for Inhibitors and Substrates of Cytochrome P450 2C19 (AID 899; active = well fitted curve in the direction sought with a large enough effect; an effect the other way counts as inactive or inconclusive; also: potency is read from the fitted curve at half-maximal effect; nearly all actives have a fitted effect of over 60% in size). To be noted: recombinant CYP2C19, luciferin-H EGE luminescence; series mostly up to 57.1 µM. The method, boiled down: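 Luminescent read-out of luciferin formed from Luciferin-H EGE (10uM, equal to KM). Enzyme 5nM in 50mM KPO4; compound added, 10 min at 37C, then NADPH regenerating system for 60 min at 37C. Full inhibition defined by 57uM ketoconazole.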

Assay [9] in a line: qHTS Assay for Lipid Storage Modulators (AID 1519). To be noted: Drosophila S3 cells, BODIPY lipid droplet/cell ratio, laser cytometry, cells loaded with oleic acid; for activity change, negative = inhibition: at 57.5 µM (top of the series). The method, boiled down:
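Cells seeded at 5,000 per well were treated with compounds over a concentration series and loaded with oleic acid (400 uM, as added). Lipid droplet fluorescence (488 nm excitation, 500-530 nm channel) was read by laser-scanning cytometry and normalized to 20 uM Triacsin C.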

A short description of assay [10]: Primary qHTS for small molecule stabilizers of the endoplasmic reticulum resident proteome: Secreted ER Calcium Modulated Protein (SERCaMP) assay (AID 1508630; active = well fitted curve in the direction sought with a large enough effect; an effect the other way counts as inactive or inconclusive; also: % is scaled to controls: 0 for no effect and ±100 for the full control effect). To be noted: SH-SY5Y GLuc-SERCaMP (Gaussia luciferase released on ER calcium loss) secretion, thapsigargin, luminescence; series mostly up to 38.4 µM. In outline:
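The SH-SY5Y reporter protocol was run at 3 concentrations up to 38.3 uM (primary) or 11 concentrations (follow-up): 16 h compound, 100 nM thapsigargin for 4 h, then extracellular luciferase luminescence.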

The target in assay [11] is Mitogen-activated protein kinase 10 (Mus musculus) (UniProt Q61831). Nature of the assay: JNK3 AlphaScreen Assay (AID 530; active = well fitted curve in either direction with a large enough effect, not every such curve was filed as active;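 also: kinase came from lysate of stimulated human HepG2 cells; signal reports phosphorylation of biotinylated GST-cJun 1-79 at Ser73 with 10 µM ATP; % is scaled to controls: 0 for no effect and ±100 for the full control effect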). Conditions: JNK3 lysate, c-Jun phosphorylation; series mostly up to 57.1 µM. The method, boiled down:
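Activity was read by AlphaScreen after JNK3-containing HepG2 lysate (cytokine pre-activated) phosphorylated biotinylated GST-cJun with 10 uM ATP at room temperature. Phospho-Ser73 cJun antibody with Protein-A acceptor beads provided detection.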
In general terms: In Alpha technology, singlet oxygen from a donor bead excites a nearby acceptor bead.

In assay [12] the target is 3',5'-cyclic-AMP phosphodiesterase 4B (Homo sapiens) (UniProt Q07343). As to the kind of experiment: qHTS Assay for Inhibitors of PDE-IV (AID 607; active = well fitted activation curve with a large enough effect in the main read-out, with a control signal flat, not every such curve was filed as active; also: % of control where 0% means no effect). To be noted: HEK293 ACTOne CNG channel cells, membrane potential fluorescence; series mostly up to 22.9 µM. The method, boiled down:
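ACTOne HEK293 cells carry a modified cAMP-gated CNG channel and express endogenous PDE4; plated 1000 cells/well, compounds up to 22.9 uM final. Membrane-potential dye fluorescence (ex 535/em 590) was read; parental cells received 10 uM forskolin + 100 uM RO 20-1724.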

Assay [13] is described as follows: qHTS Assay for Identification of Small Molecule Agonists for Hypoxia Response Element Signaling Pathway (AID 914; active = well fitted activation curve with a large enough effect in the signal ratio, with a control signal flat, not every such curve was filed as active; the % refers to the signal ratio; also: % of control where 0% means no effect). Conditions: ME-180 (cervical carcinoma) HRE-bla reporter, beta-lactamase ratio, CoCl2, 17 h; activation: stronger effect = higher value. The method, boiled down: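 Compounds in a titration series were added to ME-180 reporter cells alongside an EC50 level of CoCl2. After 17 hours, beta-lactamase activity was read as the 460nm/530nm emission ratio of CCF4, giving AC50 values.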

In assay [14] the target is Cytochrome P450 2D6 (Homo sapiens) (UniProt P10635). As to the kind of experiment: qHTS Assay for Inhibitors and Substrates of Cytochrome P450 2D6 (AID 891; active = well fitted curve in the direction sought with a large enough effect; an effect the other way counts as inactive or inconclusive; also: potency is read from the fitted curve at half-maximal effect; nearly all actives have a fitted effect of over 60% in size). To be noted: recombinant CYP2D6, luciferin-ME EGE luminescence; series mostly up to 57.1 µM. The method, boiled down: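 Luminescent read-out of luciferin formed by 5 nM human CYP2D6 demethylating 30 uM Luciferin-ME EGE (Km level) over 60 min at room temperature after NADPH regeneration addition. Data normalized to full inhibition by 1.43 uM quinidine.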

The mark [15] stands for this setting: measured here: cell count channel max response.
Where [16] appears, read: measured here: lipid channel max response.

Chain of Cytochrome P450 2C19 (Homo sapiens) (P33261 whole entry, looked up): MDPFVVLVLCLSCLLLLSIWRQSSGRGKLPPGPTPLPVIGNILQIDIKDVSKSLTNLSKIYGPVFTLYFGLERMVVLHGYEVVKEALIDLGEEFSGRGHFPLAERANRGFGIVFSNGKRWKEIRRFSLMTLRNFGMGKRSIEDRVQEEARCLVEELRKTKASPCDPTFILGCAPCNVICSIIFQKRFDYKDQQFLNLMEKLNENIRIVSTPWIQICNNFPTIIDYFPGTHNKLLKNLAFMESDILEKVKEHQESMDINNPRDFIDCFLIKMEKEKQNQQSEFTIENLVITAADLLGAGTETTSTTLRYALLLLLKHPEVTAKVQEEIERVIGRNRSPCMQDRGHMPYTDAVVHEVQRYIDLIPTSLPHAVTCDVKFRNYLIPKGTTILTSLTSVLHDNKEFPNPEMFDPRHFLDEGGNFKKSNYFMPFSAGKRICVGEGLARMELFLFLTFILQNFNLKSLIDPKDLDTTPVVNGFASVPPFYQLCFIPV
Chain of Glucocorticoid receptor (Homo sapiens) (P04150 whole entry, looked up, the tested form may be a part): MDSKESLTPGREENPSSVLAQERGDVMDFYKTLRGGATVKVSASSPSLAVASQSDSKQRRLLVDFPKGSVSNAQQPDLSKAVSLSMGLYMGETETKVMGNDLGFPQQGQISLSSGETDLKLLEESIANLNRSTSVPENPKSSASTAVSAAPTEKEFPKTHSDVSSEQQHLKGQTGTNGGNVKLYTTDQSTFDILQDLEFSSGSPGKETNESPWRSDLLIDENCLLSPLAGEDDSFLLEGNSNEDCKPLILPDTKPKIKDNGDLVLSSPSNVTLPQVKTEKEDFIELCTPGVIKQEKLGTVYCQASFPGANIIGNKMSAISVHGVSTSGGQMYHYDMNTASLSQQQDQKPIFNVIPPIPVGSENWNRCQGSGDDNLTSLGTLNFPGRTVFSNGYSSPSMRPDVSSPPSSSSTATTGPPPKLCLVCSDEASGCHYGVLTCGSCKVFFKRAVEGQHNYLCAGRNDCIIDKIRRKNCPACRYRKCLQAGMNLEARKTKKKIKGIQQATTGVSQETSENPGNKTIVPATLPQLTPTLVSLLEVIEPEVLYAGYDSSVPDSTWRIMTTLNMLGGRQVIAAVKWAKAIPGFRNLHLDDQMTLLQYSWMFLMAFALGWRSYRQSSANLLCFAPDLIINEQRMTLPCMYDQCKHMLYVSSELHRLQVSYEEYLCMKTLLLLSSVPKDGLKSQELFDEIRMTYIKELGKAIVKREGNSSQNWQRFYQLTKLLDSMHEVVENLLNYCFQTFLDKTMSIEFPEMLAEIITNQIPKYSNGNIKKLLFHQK
Chain of Cytochrome P450 1A2 (Homo sapiens) (P05177 whole entry, looked up): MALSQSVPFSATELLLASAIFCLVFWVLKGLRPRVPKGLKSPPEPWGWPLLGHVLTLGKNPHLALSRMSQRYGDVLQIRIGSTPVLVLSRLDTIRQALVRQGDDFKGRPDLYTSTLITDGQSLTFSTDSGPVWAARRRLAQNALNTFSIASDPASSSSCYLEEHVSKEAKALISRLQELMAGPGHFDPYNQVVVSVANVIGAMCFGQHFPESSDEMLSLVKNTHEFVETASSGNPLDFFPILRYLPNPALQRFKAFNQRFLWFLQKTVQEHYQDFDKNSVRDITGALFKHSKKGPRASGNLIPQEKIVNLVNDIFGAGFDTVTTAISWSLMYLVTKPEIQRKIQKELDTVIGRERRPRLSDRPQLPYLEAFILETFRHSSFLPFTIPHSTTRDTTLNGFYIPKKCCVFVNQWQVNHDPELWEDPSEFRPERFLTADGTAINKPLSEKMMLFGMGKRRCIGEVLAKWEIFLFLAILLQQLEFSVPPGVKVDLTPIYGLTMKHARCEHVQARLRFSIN
Chain of Cytochrome P450 3A4 (Homo sapiens) (P08684 whole entry, looked up): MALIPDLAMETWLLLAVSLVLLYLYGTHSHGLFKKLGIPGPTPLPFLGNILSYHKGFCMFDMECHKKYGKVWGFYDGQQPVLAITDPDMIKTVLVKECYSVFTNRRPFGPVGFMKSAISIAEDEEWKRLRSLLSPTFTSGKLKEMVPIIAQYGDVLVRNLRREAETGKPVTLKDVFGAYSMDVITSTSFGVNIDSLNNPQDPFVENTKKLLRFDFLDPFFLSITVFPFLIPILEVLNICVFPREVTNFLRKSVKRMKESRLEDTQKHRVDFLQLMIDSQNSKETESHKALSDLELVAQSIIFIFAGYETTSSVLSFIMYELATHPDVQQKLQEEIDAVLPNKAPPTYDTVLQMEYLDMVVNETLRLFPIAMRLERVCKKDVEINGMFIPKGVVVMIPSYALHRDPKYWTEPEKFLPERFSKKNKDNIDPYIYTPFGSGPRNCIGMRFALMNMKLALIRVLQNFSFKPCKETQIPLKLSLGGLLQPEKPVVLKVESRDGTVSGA
Chain of Lysosomal acid glucosylceramidase (Homo sapiens) (P04062 whole entry, looked up): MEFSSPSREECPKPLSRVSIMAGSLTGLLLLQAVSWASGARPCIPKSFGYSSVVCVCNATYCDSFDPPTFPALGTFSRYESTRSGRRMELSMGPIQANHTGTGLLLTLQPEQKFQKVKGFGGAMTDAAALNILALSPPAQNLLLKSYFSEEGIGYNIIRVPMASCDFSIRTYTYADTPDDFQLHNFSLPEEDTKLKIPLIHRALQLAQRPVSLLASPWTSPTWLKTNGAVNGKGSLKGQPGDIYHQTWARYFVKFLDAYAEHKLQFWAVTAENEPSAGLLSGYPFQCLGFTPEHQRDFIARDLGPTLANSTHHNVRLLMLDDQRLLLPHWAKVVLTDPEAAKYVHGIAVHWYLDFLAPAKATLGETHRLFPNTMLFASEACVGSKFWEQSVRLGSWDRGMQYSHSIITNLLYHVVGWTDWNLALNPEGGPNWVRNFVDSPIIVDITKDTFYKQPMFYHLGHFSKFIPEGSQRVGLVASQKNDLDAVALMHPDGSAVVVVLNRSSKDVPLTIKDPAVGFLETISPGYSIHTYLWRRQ
Chain of 3',5'-cyclic-AMP phosphodiesterase 4B (Homo sapiens) (Q07343 whole entry, looked up): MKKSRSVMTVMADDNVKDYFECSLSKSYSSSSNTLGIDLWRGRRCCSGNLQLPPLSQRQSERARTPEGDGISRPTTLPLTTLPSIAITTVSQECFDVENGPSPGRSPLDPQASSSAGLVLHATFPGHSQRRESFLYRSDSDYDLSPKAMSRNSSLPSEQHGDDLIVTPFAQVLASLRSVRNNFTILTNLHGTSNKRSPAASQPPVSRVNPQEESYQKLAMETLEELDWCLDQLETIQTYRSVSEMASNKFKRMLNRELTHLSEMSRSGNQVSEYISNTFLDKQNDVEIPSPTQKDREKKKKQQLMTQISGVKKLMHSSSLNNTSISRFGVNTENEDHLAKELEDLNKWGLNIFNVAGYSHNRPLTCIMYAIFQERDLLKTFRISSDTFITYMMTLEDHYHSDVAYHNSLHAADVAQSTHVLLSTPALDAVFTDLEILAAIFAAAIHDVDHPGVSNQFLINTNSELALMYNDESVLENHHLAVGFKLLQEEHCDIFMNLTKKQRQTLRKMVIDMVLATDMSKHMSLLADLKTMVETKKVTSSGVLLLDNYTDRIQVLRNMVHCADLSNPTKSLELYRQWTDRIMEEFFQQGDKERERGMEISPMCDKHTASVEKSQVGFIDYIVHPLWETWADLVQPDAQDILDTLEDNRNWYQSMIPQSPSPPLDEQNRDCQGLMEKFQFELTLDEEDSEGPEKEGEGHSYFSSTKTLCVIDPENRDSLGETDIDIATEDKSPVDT
Chain of Cytochrome P450 2D6 (Homo sapiens) (P10635 whole entry, looked up): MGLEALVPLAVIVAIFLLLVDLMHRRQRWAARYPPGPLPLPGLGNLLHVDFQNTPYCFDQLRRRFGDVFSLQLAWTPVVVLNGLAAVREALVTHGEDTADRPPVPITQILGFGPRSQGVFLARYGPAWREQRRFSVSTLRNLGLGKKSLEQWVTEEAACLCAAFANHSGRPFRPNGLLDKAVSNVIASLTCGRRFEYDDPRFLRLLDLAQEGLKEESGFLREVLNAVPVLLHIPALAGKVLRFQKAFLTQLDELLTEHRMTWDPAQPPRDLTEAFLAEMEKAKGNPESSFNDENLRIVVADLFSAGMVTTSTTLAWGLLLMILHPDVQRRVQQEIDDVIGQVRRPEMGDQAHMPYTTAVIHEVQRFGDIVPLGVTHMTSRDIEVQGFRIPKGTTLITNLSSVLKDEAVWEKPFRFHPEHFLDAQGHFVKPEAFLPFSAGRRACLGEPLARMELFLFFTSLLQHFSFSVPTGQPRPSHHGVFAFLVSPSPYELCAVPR

Consider `O=C(c1cccc(F)c1)N1CCC2(CCN(Cc3nccs3)CC2)CC1`, for which the Potency is > 11.4 µM (inactive) in [1]; 1.58 µM (active) in assay [3]; > 46 µM (inactive) in [5]; 15.8 µM (active) in [7]; 1.58 µM (active) in assay [8]. The values for the activity change, negative = inhibition in assay [2] and in assay [9] were -8.17% (inactive) and 6.34% (inactive), respectively. Moreover, the activity, negative = inhibition in assay [4] is -0.835% (inactive). Further, the Potency entry in [6] is “inactive”. Moreover, the figures for the max response in assay [9] (setting [15]) and in [9] (setting [16]) were 8.7% and 20.4%, respectively. Also, the result in assay [10] was inactive.
Take `COc1ccc(NC(=O)N2CCC3(CC2)CCN(S(C)(=O)=O)CC3)cc1`: the Potency is > 11.4 µM (inactive) in assay [1], > 46 µM (inactive) in [5] and 3.16 µM (active) in [8]. Further, the activity change, negative = inhibition is -1.54% (inactive) in [2] and 8.18% (inactive) in assay [9]. Besides, the Potency result in assay [3], in assay [11] and in [12] was “inactive” in each case. Further, the activity, negative = inhibition in assay [4] is 2.59% (inactive). In addition, the max response came to 16.5% in assay [9] (setting [15]) and 28.9% in assay [9] (setting [16]). In assay [10], the result was inactive.
Take `COCC(=O)N1CCC2(CCCN(c3ncccn3)C2)CC1`: the Potency in [1] was > 11.4 µM (inactive); in assay [5], > 46 µM (inactive). The values for the activity change, negative = inhibition in [2] and in assay [9] were -5.71% (inactive) and 7.95% (inactive), respectively. In addition, the Potency entry in assay [3], in [11] and in assay [12] was “inactive” throughout. The activity, negative = inhibition in assay [4] was -7.69% (inactive). In assay [13], the activation was 11.9% (inactive). The max response in assay [9] (setting [15]) was found to be 9.8%; in [9] (setting [16]), 21.8%. Moreover, in assay [10], the result was inactive.
For the compound `COc1ccccc1CN1CCCC2(CCN(C(=O)c3ccco3)CC2)C1`, the Potency in assay [1] was > 11.4 µM (inactive); in assay [5], > 46 µM (inactive); in assay [14], 2.51 µM (active). Moreover, the values for the activity change, negative = inhibition in assay [2] and in assay [9] were -11.6% (inactive) and 2.54% (inactive), respectively. The Potency entry in assay [3], in assay [11], in assay [12] and in assay [7] was “inactive” in each case. The activity, negative = inhibition in [4] was -1.13% (inactive). Further, the figures for the max response in assay [9] (setting [15]) and in assay [9] (setting [16]) were 5.74% and 11.8%, respectively. In addition, the result in assay [10] was inactive.
For `COc1ccc(C(=O)N2CCC3(CCCN(Cc4ccccc4OC)C3)CC2)cc1`, the Potency in assay [1] is > 11.4 µM (inactive); in assay [5], > 46 µM (inactive). For the same compound, the values for the activity change, negative = inhibition in [2] and in assay [9] were 0.332% (inactive) and -0.879% (inactive), respectively. Further, the Potency entry in assay [3], in [11], in assay [12] and in assay [7] was “inactive” each time. The activity, negative = inhibition in [4] was -6.54% (inactive). In addition, the max response in [9] (setting [15]) was -8.51%; in [9] (setting [16]) it was -6.45%. For the same compound, the outcome in assay [10] was inactive.
As to `COc1ccccc1CN1CCCC2(CCN(C(=O)c3cccn3C)CC2)C1`, the Potency was > 11.4 µM (inactive) in assay [1], > 46 µM (inactive) in assay [5] and 3.16 µM (active) in [14]. In addition, the activity change, negative = inhibition is -2.64% (inactive) in [2] and 4.14% (inactive) in [9]. In addition, the Potency result in assay [3], in assay [11], in assay [12] and in [7] was “inactive” each time. Moreover, in [4], the activity, negative = inhibition was 4.46% (inactive). The max response turned out to be 21.7% in assay [9] (setting [15]) and 29.7% in assay [9] (setting [16]). Moreover, the outcome in assay [10] was inactive.
For the compound `O=C(Oc1ccccc1)N1CCC2(CCCN(c3ccccn3)C2)CC1`, the Potency is > 11.4 µM (inactive) in assay [1], 20 µM (active) in [3], > 46 µM (inactive) in assay [5] and 7.94 µM (active) in [8]. Also, the figures for the activity change, negative = inhibition in assay [2] and in [9] were -14.7% (inactive) and 1.87% (inactive), respectively. In addition, in [4], the activity, negative = inhibition was 2.71% (inactive). In addition, the Potency result in [11], in assay [12] and in assay [7] was “inactive” each time. The max response in assay [9] (setting [15]) was -15.5%; in assay [9] (setting [16]), -9.96%. In assay [10], the result was inactive.
